High-throughput results as filed in PubChem BioAssay.
Most compounds without a hit are left out; they make up all but 1.2% or so of the library.
ugtP null kill: kills S. aureus RN4220 lacking UgtP; actives 0.54% (n = 330,000); AID 1259309; growth inhibition, % (no concentration beside the values); S. aureus RN4220 ugtP deletion, OD600 growth, 16 h; in the data active means growth inhibition above about 68%
PfHsp40 yeast: restores yeast growth despite PfHsp40 toxicity. S. cerevisiae expressing PfHsp40, growth rescue, ATP luminescence. growth rescue, % at 12.5 µM. actives 0.68% (n = 340,000); in the data active means growth rescue above about 28%, passing the limit was not always enough; inconclusive means no clear call, values can overlap the other calls;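 further: yeast W303a lacking pdr1 and pdr3 grown in galactose medium; growth measured after three days at 30 °C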
RN4220 kill: S. aureus RN4220 growth inhibition | OD600, 16 h | AID 1259311 | inhibition, % (test concentration not listed) | actives 0.33% (n = 330,000); in the data active means inhibition above about 85%
PrP UTR inh: suppresses PrP 5' UTR mRNA reporter expression | inhibition, % (no concentration beside the values) | actives 0.35% (n = 340,000) | cell-based PrP 5' UTR mRNA reporter, plate reader; in the data active means inhibition above about 52%
TcdB GH inh: blocks C. difficile toxin B glycohydrolase activity; P18177; TcdB glycohydrolase enzymatic assay, plate reader; inhibition, % at 9.99 µM; actives 0.24% (n = 350,000); AID 652162; in the data active means inhibition above about 10%
Target sequence (P18177 whole entry, looked up): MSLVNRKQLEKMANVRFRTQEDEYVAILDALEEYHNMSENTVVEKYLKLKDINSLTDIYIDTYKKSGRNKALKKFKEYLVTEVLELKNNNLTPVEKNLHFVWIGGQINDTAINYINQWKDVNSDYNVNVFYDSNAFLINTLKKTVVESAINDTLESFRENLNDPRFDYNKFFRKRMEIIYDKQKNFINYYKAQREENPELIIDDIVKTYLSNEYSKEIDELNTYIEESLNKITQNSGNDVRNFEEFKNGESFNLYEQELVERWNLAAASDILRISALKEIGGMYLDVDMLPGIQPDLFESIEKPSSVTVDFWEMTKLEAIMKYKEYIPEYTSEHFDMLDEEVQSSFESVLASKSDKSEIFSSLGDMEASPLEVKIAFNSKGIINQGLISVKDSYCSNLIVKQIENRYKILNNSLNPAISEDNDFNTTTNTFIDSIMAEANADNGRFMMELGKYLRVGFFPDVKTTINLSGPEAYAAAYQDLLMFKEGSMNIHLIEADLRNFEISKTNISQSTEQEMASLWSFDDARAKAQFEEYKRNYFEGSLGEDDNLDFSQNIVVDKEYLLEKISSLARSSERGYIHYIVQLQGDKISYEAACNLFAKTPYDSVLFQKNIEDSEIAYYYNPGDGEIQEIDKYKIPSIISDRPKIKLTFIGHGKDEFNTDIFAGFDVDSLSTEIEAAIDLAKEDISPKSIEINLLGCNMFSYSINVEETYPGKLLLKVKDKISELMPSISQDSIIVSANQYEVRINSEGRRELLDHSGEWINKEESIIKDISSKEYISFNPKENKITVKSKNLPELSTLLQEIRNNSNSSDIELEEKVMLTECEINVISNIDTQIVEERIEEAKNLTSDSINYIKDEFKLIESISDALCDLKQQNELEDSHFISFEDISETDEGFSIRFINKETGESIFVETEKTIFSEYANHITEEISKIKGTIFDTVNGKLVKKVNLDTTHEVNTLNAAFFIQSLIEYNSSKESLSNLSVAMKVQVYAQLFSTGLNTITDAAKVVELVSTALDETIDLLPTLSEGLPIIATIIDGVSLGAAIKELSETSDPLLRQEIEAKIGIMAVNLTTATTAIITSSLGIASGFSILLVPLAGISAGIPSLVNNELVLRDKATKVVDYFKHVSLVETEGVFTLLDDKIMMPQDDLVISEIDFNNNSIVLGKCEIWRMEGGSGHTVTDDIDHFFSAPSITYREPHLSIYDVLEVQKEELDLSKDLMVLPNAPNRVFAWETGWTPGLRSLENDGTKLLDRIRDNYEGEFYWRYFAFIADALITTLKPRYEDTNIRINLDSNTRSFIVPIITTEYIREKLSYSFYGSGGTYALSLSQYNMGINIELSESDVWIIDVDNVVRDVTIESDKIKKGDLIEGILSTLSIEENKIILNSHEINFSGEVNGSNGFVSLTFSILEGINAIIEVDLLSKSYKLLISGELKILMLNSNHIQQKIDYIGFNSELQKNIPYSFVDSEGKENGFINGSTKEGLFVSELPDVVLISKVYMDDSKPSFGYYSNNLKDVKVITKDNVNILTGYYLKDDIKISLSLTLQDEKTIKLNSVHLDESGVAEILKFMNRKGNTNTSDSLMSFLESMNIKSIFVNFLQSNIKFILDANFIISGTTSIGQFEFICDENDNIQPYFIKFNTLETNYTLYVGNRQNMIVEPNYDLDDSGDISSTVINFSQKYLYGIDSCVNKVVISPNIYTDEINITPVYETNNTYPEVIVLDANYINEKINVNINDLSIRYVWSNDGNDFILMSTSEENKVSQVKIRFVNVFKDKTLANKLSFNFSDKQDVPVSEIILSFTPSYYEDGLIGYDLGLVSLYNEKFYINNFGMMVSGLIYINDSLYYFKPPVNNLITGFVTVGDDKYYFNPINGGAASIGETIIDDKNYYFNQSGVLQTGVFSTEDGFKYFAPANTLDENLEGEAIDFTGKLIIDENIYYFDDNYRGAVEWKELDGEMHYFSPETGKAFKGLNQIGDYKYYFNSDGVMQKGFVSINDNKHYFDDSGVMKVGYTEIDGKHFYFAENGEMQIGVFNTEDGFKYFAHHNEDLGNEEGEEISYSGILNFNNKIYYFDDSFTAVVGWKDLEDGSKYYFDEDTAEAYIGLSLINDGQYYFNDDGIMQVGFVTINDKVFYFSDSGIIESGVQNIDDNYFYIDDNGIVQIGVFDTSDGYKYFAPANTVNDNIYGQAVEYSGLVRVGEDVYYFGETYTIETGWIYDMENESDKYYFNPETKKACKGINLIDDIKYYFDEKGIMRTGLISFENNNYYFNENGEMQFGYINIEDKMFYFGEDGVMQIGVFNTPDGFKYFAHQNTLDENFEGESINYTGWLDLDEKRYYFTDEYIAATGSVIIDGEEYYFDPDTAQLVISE
Numbers stand for hits; i = inactive; ? = inconclusive; nt = no result given.

SMILES | ugtP null kill | PfHsp40 yeast | RN4220 kill | PrP UTR inh | TcdB GH inh
Cc1cc(NS(=O)(=O)c2ccc(NC(=O)CSc3nnc(-c4ccco4)n3Cc3ccco3)cc2)nc(C)n1 | i | 54 | i | i | nt
CC(C)(C)c1cc(C(=O)NN=Cc2ccc([N+](=O)[O-])s2)n[nH]1 | 101 | nt | 101 | nt | nt
CCCC1CC(C)(C(C)=NNC(N)=S)OC1=O (stereo not drawn) | i | nt | i | nt | nt
COc1ccc(NS(=O)(=O)c2cc(N=Nc3c(O)[nH]c(=O)[nH]c3=O)ccc2Cl)cc1 | i | i | i | i | 11
COc1cc(/C=C/C(=O)OCC(=O)NC(=O)NC(C)C)ccc1O | i | i | i | i | 12
O=C(CSc1ccc(Cl)cc1)c1ccco1 | i | i | i | i | nt
C[C@@H](NC(=O)C[C@H]1C[C@@H]2c3cc(NC(=O)CN(C)C)ccc3O[C@@H]2[C@@H](CO)O1)c1ccccc1 | nt | nt | nt | nt | i
Cc1c(C(=O)NCCSCc2ccc(F)cc2)cnn1-c1ccc(Cl)cc1 | i | 43 | i | i | i
O=[N+]([O-])c1ccc(/C=C/c2ccc3ccccc3n2)cc1 | i | i | i | i | 10.4
CCCn1c(C=NNc2nc3ccccc3[nH]2)nc2ccccc21 | i | nt | i | nt | nt
CNC(=O)c1nnsc1S(=O)c1ccc(Cl)cc1 (stereo not drawn) | 100 | 79 | 99 | i | i
O=C(NCc1ccco1)c1cc(-c2ccccc2)nn1CC1CC(c2cccnc2)=NO1 (stereo not drawn) | i | i | i | i | nt
Cc1ccc(C(=O)Nc2scc(-c3ccccc3)c2C(=O)O)cc1 | i | 118.9 | i | i | 12.0
O=C1CN(Cc2ccc(F)cc2)C[C@H]2[C@H](c3ccc(Br)cc3)[C@H](CO)N12 | nt | nt | nt | nt | i
COc1cc(/C=N/Nc2ccccn2)ccc1O | nt | i | nt | i | 16
CCOC(=O)N(NC(=O)C(O)(c1ccccc1)c1ccccc1)c1ccccc1 | i | i | i | i | nt
CCOc1ccc(NC(=O)CSc2nnc(C3CC3)n2C2CC2)cc1 | i | i | i | i | i
C[C@H](CO)N1C[C@H](C)[C@H](CN(C)C(=O)Nc2ccc3c(c2)OCO3)Oc2ccc(NC(=O)Cc3cn(C)c4ccccc34)cc2C1=O | nt | nt | nt | nt | i
O=[N+]([O-])c1ccc(NC(=S)NCc2ccc(F)cc2)cc1 | nt | 109.3 | nt | i | i
COCC(=O)Nc1ccc2c(c1)C(=O)N(C)C[C@@H](OC)[C@H](C)CN(C(=O)c1ccccc1F)[C@H](C)CO2 | nt | nt | nt | nt | i
COc1cc(C(=O)OC(C)C(=O)NC(=O)NC2CCCCC2)ccc1OC(F)F (stereo not drawn) | 91 | i | i | i | i
CN1/C(=C/c2cccc[n+]2C)Sc2ccccc21 | i | i | i | i | i
CC(C)Sc1cc(N2CCOCC2)nc(-c2ccccc2)n1 | 97.5 | i | i | i | nt
CN1CCN(c2ccc([N+](=O)[O-])cc2C(=O)c2ccc(Br)cc2)CC1 | i | i | i | i | nt
CCN1C(=O)CSC1=NS(=O)(=O)c1ccccc1 | i | nt | i | nt | nt
SMILES | ugtP null kill | PfHsp40 yeast | RN4220 kill | PrP UTR inh | TcdB GH inh
CC(=NNC(=O)C1CC1)c1cccs1 | i | nt | i | nt | nt
COc1c(C=NNc2nc(N3CCCCC3)nc(N3CCCCC3)n2)cccc1[N+](=O)[O-] | i | nt | i | nt | nt
CCCCNc1nc(CC)c2c(c1C#N)CCCC2 | 81 | i | i | i | nt
Cc1ccc(C(=O)NN=Cc2ccc([N+](=O)[O-])s2)cn1 | 88 | nt | i | nt | nt
CC(=O)ON=Cc1c(NCc2ccccc2)nc2c(C)cccn2c1=O | i | nt | i | nt | nt
COc1ccc(NC2CCCN(C(=O)CN3CCOC3=O)C2)cc1OC (stereo not drawn) | i | i | i | i | 11.5
CN(C)S(=O)(=O)c1ccc(C(=O)Nc2nnc(-c3cccs3)o2)cc1 | i | i | i | i | i
CCCc1nc2c(ccc3ccccc32)cc1CC | 83.1 | i | i | i | i
C#CCOCCOCCOCCNc1nc(N2CCN(C(=O)C(CCCCN)n3cc(CN)nn3)CC2)nc(N2CCN(C(=O)C(CO)n3cc(C(N)C(C)C)nn3)CC2)n1 (stereo not drawn) | i | nt | i | nt | nt
C[C@@H]1CN([C@H](C)CO)C(=O)c2cc(NS(=O)(=O)c3cn(C)cn3)ccc2O[C@@H]1CN(C)CC1CCCCC1 | nt | nt | nt | nt | i
O=C(C[C@H]1C=C[C@H](NS(=O)(=O)c2ccccc2)[C@H](CO)O1)NCCN1CCCCC1 | nt | nt | nt | nt | i
O=S(=O)(CCSc1ccccn1)c1nc2ccccc2s1 | i | 59 | i | i | i
CCCC(=O)Nc1nc2ccc(OCC)cc2s1 | i | i | i | i | i
Clc1ccc(-c2csc(-c3cccnc3)n2)s1 | i | 29.4 | i | i | i
COc1cc(/C=C/C(=O)OCC(=O)c2ccc[nH]2)ccc1O | nt | nt | nt | nt | 15
CNC(=O)c1cc(Cl)c(OC)c(OC)c1 | i | i | i | i | i
O=C(O)c1ccccc1NS(=O)(=O)c1ccc(NN=Cc2ccccc2F)c([N+](=O)[O-])c1 | 91.9 | i | i | i | i
CCCNC(=O)c1cc(C2CCCCN2S(=O)(=O)c2cccc3cccnc23)on1 (stereo not drawn) | nt | nt | nt | nt | i
O=C(O)c1ccc(NC(=O)c2cn(-c3ccccc3)nc2-c2ccc(Br)cc2)cc1 | i | 69.5 | i | i | i
C=CCN1CCc2c(cc(O)c(O)c2Cl)C(c2ccccc2)C1 (stereo not drawn) | i | 46 | i | i | i
C[C@@H]1C[C@@H]([C@H](O)CC2CC(=O)NC(=O)C2)C(=O)[C@@H](C)C1 | nt | 40 | nt | i | i
CC(C)(C)N1[C@@H](CC(=O)O)c2cc(C(F)(F)F)ccc2S1(=O)=O | nt | i | nt | i | 12
Cc1oc2c(c1C(=O)c1ccccc1)C(=O)C(=O)c1ccccc1-2 | 94 | 97 | 100 | i | nt
Cc1ccc(/C=C2/C(=O)c3ccc(C(=O)O)cc3C2=O)o1 | i | 45 | i | i | i
CCOC(=O)c1sc(-c2cccc(C(F)(F)F)c2)nc1O | i | i | i | i | i
SMILES | ugtP null kill | PfHsp40 yeast | RN4220 kill | PrP UTR inh | TcdB GH inh
CCCSc1cc(N2CCN(C)CC2)nc(-c2ccc(OC)cc2)n1 | 100 | i | i | i | nt
C=CCN1CCc2cc(O)c(O)cc2C(c2ccccc2)C1 (stereo not drawn) | i | i | i | i | i
Nc1ccc2c(c1)C(=O)C(=O)c1ccccc1-2 | 97.7 | i | 98.5 | i | nt
CC(C)NC(=O)N(C)C[C@@H]1Oc2ccc(NC(=O)CCCCCC(=O)Nc3ccccc3N)cc2CC(=O)N([C@H](C)CO)C[C@H]1C | nt | nt | nt | nt | i
COc1cccc(CNC(=O)C[C@@H]2CC[C@@H](NC(C)=O)[C@H](CO)O2)c1 | nt | nt | nt | nt | i
COc1ccccc1N1C(=O)CC(N2CCc3ccccc32)C1=O (stereo not drawn) | i | i | i | i | nt
OCCN(CCO)c1ccc2ccccc2c1 | i | i | i | i | i
CC(=O)C(=NNc1ccccc1C)N1CCOCC1 | i | nt | i | nt | nt
CC(C(=O)N1CCc2ccccc21)N1CCN(c2cccc(C(F)(F)F)c2)CC1 (stereo not drawn) | 89.6 | i | i | i | i
